The supplement of paper PMC3334620
Over roughly 33,000 sequences, “E-score (-0.5 to 0.5)” has its median near -0.015; the highest 2% begin near 0.3. Only a selection was taken, and the highest values are over-represented in it overall.

molecular target: T1, Abf1 (UniProt P14164); experiment: PBM E-score (8-mer binding enrichment) (E-score (-0.5 to 0.5)); higher = stronger / more preferred TF binding; conditions: protein concentration: 200 nM; construct: GST-full length
T1 sequence: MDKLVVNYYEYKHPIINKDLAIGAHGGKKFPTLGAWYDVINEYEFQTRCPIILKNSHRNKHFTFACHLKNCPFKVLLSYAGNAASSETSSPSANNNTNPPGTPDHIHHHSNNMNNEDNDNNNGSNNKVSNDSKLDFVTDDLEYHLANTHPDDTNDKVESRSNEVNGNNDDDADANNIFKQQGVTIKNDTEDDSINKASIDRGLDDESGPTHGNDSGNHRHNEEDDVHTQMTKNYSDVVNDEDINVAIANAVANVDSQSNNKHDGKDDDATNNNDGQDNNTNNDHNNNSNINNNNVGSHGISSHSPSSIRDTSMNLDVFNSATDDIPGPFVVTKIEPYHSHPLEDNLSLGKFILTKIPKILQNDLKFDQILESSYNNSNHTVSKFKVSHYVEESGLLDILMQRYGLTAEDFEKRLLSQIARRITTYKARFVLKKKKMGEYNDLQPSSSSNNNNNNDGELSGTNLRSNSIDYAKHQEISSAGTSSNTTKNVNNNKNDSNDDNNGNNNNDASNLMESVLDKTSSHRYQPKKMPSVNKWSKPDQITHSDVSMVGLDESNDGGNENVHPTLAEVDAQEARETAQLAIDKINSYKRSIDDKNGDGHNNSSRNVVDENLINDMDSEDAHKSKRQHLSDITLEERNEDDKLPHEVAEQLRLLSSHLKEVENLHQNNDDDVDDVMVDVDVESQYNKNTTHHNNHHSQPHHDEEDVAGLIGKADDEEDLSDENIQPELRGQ
Summary of the method: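 E-scores (a modified Wilcoxon-Mann-Whitney statistic) were assigned by the Universal PBM Analysis Suite to every ungapped eight-base word pooled with its reverse complement. The input came from universal all-10-mer Agilent arrays made double-stranded by primer extension and probed with GST-tagged yeast transcription factors at about 100-200 nM. Fluorescent anti-GST detected bound protein, and masliner normalised the scans.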

Sequence	PBM E-score
GTTAGTGA	0.17
CACGGCTA	0.307
CATACTGA	-0.108
ACGATGGC	0.0358
AGGACATG	-0.0301
GATCGCGA	0.315
CATGGCGG	-0.0941
GCTGTCAC	0.197
CATCCCCG	-0.108
ACGCACAC	0.0964
TCTACGAA	0.301
CTACGAAG	0.215
ATGATACC	0.291
GATATCGC	0.341
AACGTGAA	0.057
TTGATAAA	0.23
ATACCCCA	0.0583
GACGAGTC	0.241
CTCGTGTA	0.157
GCAGTTAA	-0.0142
GCGTGACC	0.108
CATCACTA	0.351

Sequence	PBM E-score
CTGATGAA	0.0318
ACGGCTAC	0.0914
AATGTCAT	0.306
CAAAATCA	0.173
CATCCTCC	-0.127
AAGGGTTA	0.0193
AGTGACGG	0.1
AGATGATG	0.216
CCGACACC	-0.195
GCACGATA	0.355
AAGATCAT	0.289
GCATGACA	0.207
GCGTCGAA	0.0222
AGTCGTTC	0.212
GTGTGATA	0.327
ATAAGTGA	0.3
GATATACA	0.111
CCCACGAG	0.0399
TGTTCGAA	-0.0208
AATGATCA	0.347
TATGACAA	0.27
ACATATCC	0.236

Sequence	PBM E-score
AATGAACT	-0.177
CTGATATC	0.0641
GATGACGA	0.265
CTAGTGAG	-0.0339
TGTATAAA	0.116
CAGGCTGA	-0.188
CGTTATAC	0.303
AAGGGACC	0.0128
AGATATCA	0.3
AGCTTGAC	-0.245
GCGTCCTA	-0.0099
ACTGACGA	0.305
ATCGTACG	0.394
ATAATCAG	0.0922
TGTACGAA	0.427
AGTGATAG	0.303
AATGCCTA	-0.212
CACGTCAC	0.368
GGCACGAA	0.103
ATTTATTG	0.0665
CAGTGACC	0.132
ATAGTGAG	0.069

Sequence	PBM E-score
ATTACGGG	-0.0226
CGTCGTCC	0.307
GGAGACTA	-0.107
GTATATGA	0.12
CATATCAG	0.0515
CTTAGGGC	-0.183
CGTACGTA	0.266
ACGTGTGA	0.213
TAAGGAAA	-0.0606
ACTGAAGT	-0.0998
AGAATGAT	0.33
CCCTACCA	0.0127
AGGTTAAG	-0.128
GCGCGCGC	0.197
ACCAGTGG	-0.261
ACTAGAAA	-0.0186
GCTGACAC	0.0512
ATCACCGC	0.311
AACCGTGC	0.306
CTCACTTC	-0.0359
